Inconclusive results are not listed. The source made the active and inactive calls. Unless noted, calls follow the shape of the dose curve; as a rule, active = well fitted curve in the direction sought with a large enough effect in the repeat runs; inconclusive = weak or mixed curves; inactive = no such curve, though single readings can be large; an effect the other way counts as inactive or inconclusive.
What was measured:
[1] = A CellTox Green Cytotoxicity Assay to monitor cytotoxicity in HepG2 cells - 8 hour (AID 1224890); also: nearly all actives have a fitted effect of over 45% in size
Outline: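 Nonlytic assay: viable cells exclude the dye, so fluorescence scales with cell death. HepG2 at 600 cells/well, compounds added after 5 h, signal read across 40 h.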

[2] = qHTS assay to identify small molecule antagonists of the estrogen receptor alpha (ER-alpha) signaling pathway using the BG1 cell line in the presence of 0.1 nM 17-beta-estradiol - cell viability counter screen (AID 1259241); also: nearly all actives have a fitted effect of over 40% in size
Outline: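 VM7Luc4E2 cells (endogenous full-length ER-alpha, 4xERE-luciferase), cultured 5 days in charcoal-stripped serum, exposed to compounds with 0.1 nM 17beta-estradiol (final) for 22 hr at 37C. Viability read in same wells as live-cell protease fluorescence after 30 min.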

[3] = qHTS assay to identify small molecule antagonists of the androgen receptor (AR) signaling pathway using the MDA cell line in the presence of 0.5 nM R1881 - cell viability counter screen (AID 1259242); also: nearly all actives have a fitted effect of over 45% in size
Outline: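 R1881 at 0.5 nM final stimulated MDA-kb2 cells during 16 hr compound treatment at 37C. Cytotoxicity read: CellTiter-Fluor fluorescence after 30 min.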

[4] = target: Estrogen receptor (Homo sapiens) (UniProt P03372); assay: qHTS assay to identify small molecule antagonists of the estrogen receptor alpha (ER-alpha) signaling pathway using the BG1 cell line in the presence of 0.1 nM 17-beta-estradiol (AID 1259244); also: nearly all actives have a fitted effect of over 50% in size
Estrogen receptor (Homo sapiens), sequence (P03372 whole entry, looked up): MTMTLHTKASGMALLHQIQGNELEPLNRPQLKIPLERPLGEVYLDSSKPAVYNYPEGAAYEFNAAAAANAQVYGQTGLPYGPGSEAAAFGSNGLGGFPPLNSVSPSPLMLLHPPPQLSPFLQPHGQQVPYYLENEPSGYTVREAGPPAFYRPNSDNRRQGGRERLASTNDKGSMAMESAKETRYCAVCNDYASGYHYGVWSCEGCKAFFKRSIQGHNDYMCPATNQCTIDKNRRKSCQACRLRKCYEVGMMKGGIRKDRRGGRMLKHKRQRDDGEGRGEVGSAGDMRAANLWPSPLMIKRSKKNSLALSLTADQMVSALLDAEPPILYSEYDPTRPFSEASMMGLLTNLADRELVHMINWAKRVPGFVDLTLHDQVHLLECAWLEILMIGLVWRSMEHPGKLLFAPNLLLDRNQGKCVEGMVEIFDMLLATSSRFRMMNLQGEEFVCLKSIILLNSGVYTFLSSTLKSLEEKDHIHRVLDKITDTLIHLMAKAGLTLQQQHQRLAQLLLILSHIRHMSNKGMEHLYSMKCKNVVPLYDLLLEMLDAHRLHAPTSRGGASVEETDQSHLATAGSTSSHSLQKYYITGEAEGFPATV
Outline: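 VM7Luc4E2; 4xERE-luciferase; 0.1 nM E2 final; 22 h co-incubation, 37C; ONE-Glo luminescence after 30 min at room temperature.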

[5] = qHTS assay to identify small molecule phospholipidosis (PLD) inducers (AID 1259344; active = well fitted curve in the direction sought with a large enough effect; an effect the other way counts as inactive or inconclusive)
Outline: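 HepG2 cells grown on collagen I take up LipidTOX Red while exposed to compound for 24 h; after fixation they are imaged at 20x and pit metrics are extracted.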

[6] = qHTS assay to identify small molecule HDAC inhibitors (AID 1259364);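 also: wild-type HCT-116 cells with endogenous class I/II HDAC activity; top concentration of the series differs between compounds; nearly all actives have a fitted effect of over 45% in size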
Outline: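 Relative class I and II HDAC activity is taken from the luminogenic signal in HCT-116 cells, with compound exposure 2 hr and reagent development 30 min at room temperature.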

[7] = qHTS assay to identify small molecule HDAC inhibitors - cell viability counter screen (AID 1259365); also: series mostly up to about 92 µM; nearly all actives have a fitted effect of over 50% in size
Outline: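 Wild-type HCT-116 cells, 1,500/well, cultured overnight, then compound-treated 2 h at 37 C. Viability measured as ATP luminescence with CellTiter-Glo after 30 min at room temperature.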

[8] = qHTS assay to identify small molecule agonists of the sonic hedgehog signaling (Shh) pathway - cell viability counter screen (AID 1259366); also: nearly all actives have a fitted effect of over 50% in size
Outline: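 NIH/3T3-derived Gli1-Luc reporter cells, 2,000 per well, received compound after 4 h and were treated about 23 h at 37C. Viability measured in the same wells by CellTiter-Fluor fluorescence after 1 h.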

[9] = qHTS assay to identify small molecule agonists of the sonic hedgehog signaling (Shh) pathway (AID 1259368; calls by dose curve;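 also: NIH/3T3-derived 3T3Gli1-Luc cells carrying a stable Gli1-driven firefly luciferase reporter; series mostly up to about 92 µM; nearly all actives have a fitted effect of over 15% in size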)
Outline: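 Mouse fibroblast (NIH/3T3) reporter cells with stably integrated Gli1-Luc were treated 24 hr with compound; firefly luciferase luminescence served as the read-out.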

[10] = qHTS assay to identify small molecule antagonists of the sonic hedgehog signaling (Shh) pathway (AID 1259369; calls by dose curve; also: nearly all actives have a fitted effect of over 45% in size)
Outline: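 Conditioned medium drives Shh signalling in 3T3Gli1-Luc cells; compounds in DMSO co-applied, 24hr at 37 C, then luciferase luminescence.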

[11] = target: Estrogen receptor beta (Homo sapiens) (UniProt Q92731); assay: qHTS assay to identify small molecule agonists of the estrogen receptor beta (ER-beta) signaling pathway (AID 1259377; active = well fitted activation curve with a large enough effect in the signal ratio in the repeat runs, not every such curve was filed as active; the % refers to the signal ratio)
Estrogen receptor beta (Homo sapiens), sequence (Q92731 whole entry, looked up): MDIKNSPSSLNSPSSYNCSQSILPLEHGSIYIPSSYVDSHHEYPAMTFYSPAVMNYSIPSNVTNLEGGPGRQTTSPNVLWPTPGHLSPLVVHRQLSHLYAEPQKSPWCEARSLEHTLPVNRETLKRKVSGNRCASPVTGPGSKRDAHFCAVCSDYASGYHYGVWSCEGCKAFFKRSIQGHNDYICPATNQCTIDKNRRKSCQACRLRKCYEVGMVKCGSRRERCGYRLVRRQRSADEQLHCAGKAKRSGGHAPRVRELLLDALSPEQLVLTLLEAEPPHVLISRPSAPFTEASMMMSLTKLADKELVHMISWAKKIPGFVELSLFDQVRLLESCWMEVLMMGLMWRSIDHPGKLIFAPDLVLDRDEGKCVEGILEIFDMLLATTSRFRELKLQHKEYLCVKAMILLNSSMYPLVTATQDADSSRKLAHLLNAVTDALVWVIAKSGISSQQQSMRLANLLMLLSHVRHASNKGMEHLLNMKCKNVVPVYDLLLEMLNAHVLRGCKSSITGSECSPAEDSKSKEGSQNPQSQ
Outline: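 ER-beta-UAS-bla HEK293T cells in medium with 2% charcoal-stripped FBS were exposed to compounds for 16 h at 37C. Beta-lactamase reporter activity was read as fluorescence after 2 h with LiveBLAzer B/G FRET substrate at room temperature.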

[12] = target: Estrogen receptor beta (Homo sapiens) (UniProt Q92731); assay: qHTS assay to identify small molecule antagonists of the estrogen receptor beta (ER-beta) signaling pathway (AID 1259378; active = well fitted inhibition curve with a large enough effect in the signal ratio in the repeat runs, not every such curve was filed as active; the % refers to the signal ratio)
Outline: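 ER-beta-UAS-bla HEK293T (GripTite) cells in 2% charcoal-stripped FBS medium were preincubated 6 hr at 37C, dosed with compound, then stimulated with 1 nM E2 (final) for 16 hr; beta-lactamase reporter read by B/G FRET fluorescence after 2 hr substrate loading.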

[13] = qHTS assay to identify small molecule agonists of the androgen receptor (AR) signaling pathway in the presence of an antagonist - cell viability counter screen (AID 1259379);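 also: MDA-kb2 human breast cancer cells carrying an MMTV luciferase reporter; series mostly up to about 92 µM; nearly all actives have a fitted effect of over 25% in size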
Outline: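 A CellTiter-Fluor read-out measured viability of MDA-kb2 reporter cells (MMTV promoter with AR and GR response elements). Treatment: nilutamide 3.0uM final with compounds at 15 concentrations, 16 hr, 37C, 0% CO2.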

[14] = qHTS assay to identify small molecule agonists of the estrogen receptor beta (ER-beta) signaling pathway - cell viability counter screen (AID 1259380); also: nearly all actives have a fitted effect of over 30% in size
Outline: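 Cells used were ER-beta-UAS-bla HEK293T in medium with 2% charcoal-stripped FBS. They were treated for 16 hr at 37C. Viability came from CellTiter-Glo luminescence.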

[15] = qHTS assay to identify small molecule antagonists of the estrogen receptor beta (ER-beta) signaling pathway - cell viability counter screen (AID 1259382); also: series mostly up to about 92 µM; nearly all actives have a fitted effect of over 55% in size
Outline: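 Agonist-stimulated (1nM E2) ER-beta-UAS-bla HEK293T cells are incubated with library compounds for 16 hr at 37C. Cell viability is then assessed in the reporter-assay wells by adding CellTiter-Glo and reading luminescence after 30 min.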

[16] = target: Estrogen receptor (Homo sapiens) (UniProt P03372); assay: qHTS assay to identify small molecule agonists of the estrogen receptor alpha (ER-alpha) signaling pathway in the presence of an antagonist (AID 1259383; calls by dose curve; also: top concentration of the series differs between compounds; nearly all actives have a fitted effect of over 15% in size)
Outline: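 Using VM7Luc4E2 cells seeded 24hr before treatment, antagonist ICI-182,780 (10.0nM final) was added, followed by compounds at 15 concentrations. Plates incubated 22hr; ONE-Glo luminescence quantified reporter activity.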

[17] = qHTS assay to identify small molecule agonists or antagonists of the thyroid stimulating hormone receptor (TSHR) signaling pathway - wild type cell line counter screen (AID 1259384; calls by dose curve)
Outline: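 Wild-type HEK293 cells were plated 18 h at 37 C/5% CO2, pin-dosed with compound plus Ro20-1724 medium, held 30 min at room temperature, then given cAMP-d2 and anti-cAMP-cryptate; fluorescence was read after 1 h. Fifteen concentrations, triplicate.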

[18] = qHTS assay to identify small molecule antagonists of the sonic hedgehog signaling (Shh) pathway - cell viability counter screen (AID 1259367); also: nearly all actives have a fitted effect of over 55% in size
Outline: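 After a 4 hr settling period, 3T3 Gli1-Luc cells were treated with DMSO-dissolved chemicals and conditioned medium, kept 24 hr at 37C in 5% CO2, and assayed for viability by CellTiter-Fluor fluorescence following 1 hr reagent incubation.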
% is scaled to controls: 0 for no effect and ±100 for the full control effect.

CCN[C@H]1CN(CCCOC)S(=O)(=O)c2sc(S(N)(=O)=O)cc21
inactive: Potency [1] | Potency [2] | outcome [3] | Potency [4] | outcome [5] | Potency [6] | outcome [7] | Potency [8] | Potency [9] | Potency [10] | outcome [11] | Potency [12] | Potency [13] | Potency [14] | outcome [15] | Potency [16] | outcome [17]

CO[Si](C)(C)OC
inactive: Potency [1] | Potency [2] | outcome [3] | Potency [4] | Potency [6] | outcome [7] | Potency [8] | Potency [18] | Potency [10] | outcome [11] | Potency [12] | Potency [13] | Potency [14] | outcome [15] | Potency [16] | outcome [17]

CCOC(=O)C(Br)c1ccccc1 (stereo not drawn)
inactive: Potency [1] | Potency [2] | outcome [3] | Potency [4] | Potency [6] | outcome [7] | Potency [8] | Potency [10] | outcome [11] | Potency [12] | Potency [13] | Potency [14] | outcome [15] | Potency [16] | outcome [17]

CC/C=C\CCOC(=O)C(C)C
inactive: Potency [1] | Potency [2] | outcome [3] | Potency [4] | Potency [6] | outcome [7] | Potency [8] | Potency [18] | Potency [9] | Potency [10] | Potency [13] | Potency [14] | outcome [15] | Potency [16] | outcome [17]

CN1C(=O)CC(c2ccccc2)C1=O (stereo not drawn)
inactive: Potency [1] | Potency [2] | outcome [3] | outcome [5] | Potency [6] | outcome [7] | Potency [8] | Potency [9] | Potency [10] | Potency [13] | Potency [14] | outcome [15] | outcome [17]

CN(CC1(C)CCCO1)S(=O)(=O)c1ccc(Cl)c(S(N)(=O)=O)c1 (stereo not drawn)
inactive: Potency [1] | Potency [2] | outcome [3] | Potency [6] | outcome [7] | Potency [8] | Potency [18] | Potency [9] | Potency [10] | outcome [11] | Potency [13] | outcome [15] | outcome [17]

Cc1cc(NS(=O)(=O)c2ccc(N)cc2)nc(C)n1
inactive: Potency [1] | Potency [2] | outcome [3] | outcome [5] | Potency [6] | outcome [7] | Potency [8] | Potency [18] | Potency [10] | outcome [11] | Potency [12] | Potency [13] | Potency [14] | outcome [15] | Potency [16] | outcome [17]

CN(C)CC[C@@H](c1ccc(Cl)cc1)c1ccccn1
inactive: Potency [1] | Potency [2] | outcome [3] | PLD induction [5] 19.5% [at 1.53 µM] | Potency [6] | outcome [7] | Potency [8] | Potency [18] | Potency [9] | Potency [13] | Potency [14] | outcome [15] | outcome [17]

CNCCC(Oc1ccccc1OC)c1ccccc1 (stereo not drawn)
inactive: Potency [1] | Potency [2] | outcome [3] | outcome [5] | Potency [6] | outcome [7] | Potency [8] | Potency [18] | Potency [10] | outcome [11] | Potency [12] | Potency [13] | Potency [14] | outcome [15] | Potency [16] | outcome [17]

CC1(C)S[C@@H]2[C@H](NC(=O)C(C(=O)O)c3ccccc3)C(=O)N2[C@H]1C(=O)O (stereo partly drawn)
inactive: Potency [1] | Potency [2] | outcome [3] | outcome [5] | Potency [6] | outcome [7] | Potency [8] | Potency [18] | Potency [10] | outcome [11] | Potency [12] | Potency [13] | Potency [14] | outcome [15]

CCOc1ccc(NS(=O)(=O)c2ccc(N)cc2)nn1
inactive: Potency [1] | Potency [2] | outcome [3] | outcome [5] | Potency [6] | outcome [7] | Potency [8] | Potency [18] | Potency [9] | Potency [10] | outcome [11] | Potency [12] | Potency [13] | Potency [14] | outcome [15] | outcome [17]

NC1=NCC2c3ccccc3Cc3ccccc3N12 (stereo not drawn)
inactive: Potency [1] | Potency [2] | outcome [3] | outcome [5] | Potency [6] | outcome [7] | Potency [8] | Potency [18] | Potency [9] | Potency [13] | Potency [14] | outcome [15]

CC(=O)Oc1cc(C(C)C)c(OCCN(C)C)cc1C
inactive: Potency [1] | Potency [2] | outcome [3] | outcome [5] | Potency [6] | outcome [7] | Potency [8] | Potency [18] | Potency [9] | Potency [10] | outcome [11] | Potency [12] | Potency [13] | Potency [14] | outcome [15] | outcome [17]

CCOC(=O)c1ccccc1O
inactive: Potency [1] | Potency [2] | outcome [3] | outcome [5] | Potency [6] | outcome [7] | Potency [8] | Potency [18] | Potency [9] | outcome [11] | Potency [12] | Potency [13] | Potency [14] | outcome [15] | outcome [17]

O=CCCc1ccccc1
inactive: Potency [1] | Potency [2] | outcome [3] | Potency [6] | outcome [7] | Potency [8] | Potency [18] | Potency [9] | Potency [10] | outcome [11] | Potency [12] | Potency [13] | outcome [15]

CC(C)NC[C@@H](O)COc1cccc2ccccc12
inactive: Potency [1] | Potency [2] | outcome [3] | outcome [5] | Potency [6] | outcome [7] | Potency [8] | Potency [18] | Potency [9] | Potency [10] | outcome [11] | Potency [13]

O=C1CCCc2ccccc21
inactive: Potency [1] | Potency [2] | outcome [3] | Potency [6] | outcome [7] | Potency [8] | Potency [18] | Potency [9] | Potency [10] | outcome [11] | Potency [12] | Potency [13] | Potency [14] | outcome [15] | Potency [16] | outcome [17]
